Screening data deposited in PubChem by National Center for Advancing Translational Sciences (NCATS).
Pf growth 48h = Primary qHTS for delayed death inhibitors of the malarial parasite plastid, 48 hour incubation; Potency, µM (top dose mostly 28.7 µM), actives largely listed as inhibitors; 310,000 tested, 5.9% active; P. falciparum luciferase growth in erythrocytes, 48 h; AID 504832, 2011
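Read-out is firefly luciferase luminescence from an integrated reporter in P. falciparum, so falling signal marks reduced parasite growth. Infected erythrocytes were at 2% hematocrit and 0.1% parasitemia (final) in Albumax-supplemented RPMI 1640.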
Pf growth 96h = Primary qHTS for delayed death inhibitors of the malarial parasite plastid, 96 hour incubation. P. falciparum luciferase reporter growth, 96 h. Potency, µM (doses to about 28.7 µM), most hits filed as inhibitors. 320,000 tested, 6.9% active
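Two parasite generations (96 h, 37 C, 5% CO2) of compound exposure in infected erythrocytes (0.05% parasitemia, 2% hematocrit). Luciferase-reporter P. falciparum; decreased luminescence indicates inhibited growth, aimed at apicoplast-acting delayed death.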
HCV inh = qHTS Assay for Inhibitors of Hepatitis C Virus (HCV); 340,000 tested, 3.4% active; Huh7.5.1 HCVcc-Cre infection, luciferase reporter, 44 h; Potency, µM (top dose mostly 41.8 µM), hits mostly inhibitors
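Whole-lifecycle infectious HCVcc-Cre system; cells 1,000/well, compound then virus (~0.5 moi) added 4 h after plating, 44 h culture. Luciferase read 15 sec following 15 min substrate incubation, room temp.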
AMA1-RON2 inh = qHTS for Inhibitors of AMA1-RON; Towards Development of Antimalarial Drug Lead: Primary Screen; AlphaScreen AMA1-biotinylated RON2 peptide binding; AID 720542, 2013; Potency, µM (doses to about 58.2 µM), hits mostly inhibitors; Plasmodium falciparum AMA1 (3D7) - RON2 peptide interaction; 360,000 tested, 0.2% active; further: nearly all actives have a fitted effect of over 45% in size
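AMA1 (3D7) with his tag at 25 nM final met compounds first, then biotinylated RON2 peptide at 25 nM; detection used donor plus acceptor beads, 10 µg/mL apiece, read by AlphaScreen after 30 min at room temperature.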
Large screens that a line does not name were inactive. A selection: hits, their analogues and other compounds. The true share with any hit is near 11%. The call rests on the fitted dose curve; in most records, active means well fitted curve in the direction sought with a large enough effect; inconclusive means small, poorly fitted or top-dose-only effect, or another doubt; inactive means no such curve, though single readings can be large; an effect the other way counts as inactive or inconclusive.

CCCC(=O)c1cc(-c2nc3ccccc3n2C)n(C)c1	HCV inh 22µM (no result: Pf growth 96h)
CC(=O)N/C(=C/c1ccc2c(c1)OCO2)C(=O)NCc1ccccc1	none
CC(C)Oc1cccc(C(=O)C2CCCN(Cc3cccn3-c3cccnc3)C2)c1 (stereo not given)	Pf growth 48h inconclusive, Pf growth 96h 12µM, HCV inh 11µM
COc1cc(C(=S)N2CCOCC2)cc(OC)c1OC(=O)c1ccccc1[N+](=O)[O-]	HCV inh 15.8µM, AMA1-RON2 inh inconclusive
Cc1cccc(NC(=O)c2snc3c(=O)[nH]cnc23)c1	Pf growth 96h 6.6µM (no result: HCV inh, AMA1-RON2 inh)
COc1ccc(/C=N/NC(=O)COc2cc(C)cc(C)c2)cc1COC(C)=O	none
Cc1cc2cc(C(c3nnnn3Cc3ccccc3)N3CCc4ccccc43)c(=O)[nH]c2cc1C (stereo not given)	Pf growth 96h 5.2µM, HCV inh inconclusive (no result: Pf growth 48h)
CCOC(=O)c1cccc(NC(=S)NCc2ccc(C)cc2)c1	none
CCC(C)NC(=O)Cn1ccc2cc(S(=O)(=O)N3CCCCCC3)ccc21 (stereo not given)	Pf growth 96h inconclusive
CC1(C)Oc2ccc3ccc(=O)oc3c2/C(=C/N)C1=O	none
Cc1cccn2c(=O)c3cc(C(=O)NCc4cccnc4)c(=N)n(CC4CCCO4)c3nc12 (stereo not given)	Pf growth 48h inconclusive
CCOC(=O)c1c(C)[nH]c(C(=O)CSc2ccccc2)c1C	HCV inh inconclusive
Cc1ccccc1OCC(O)CN(CCO)Cc1ccccc1 (stereo not given)	Pf growth 48h inconclusive, Pf growth 96h inconclusive
CCN1CCCC1CNC(=O)c1ccc2c(c1)N(Cc1cccc(Cl)c1)C(=O)c1ccccc1S2(=O)=O (stereo not given)	Pf growth 48h inconclusive, Pf growth 96h inconclusive
CCc1cc(C(=O)NC(C)C2CCCO2)cs1 (stereo not given)	none
CC(/C=C/c1ccc(O)cc1)=NNc1ccccc1	HCV inh inconclusive (no result: Pf growth 48h, Pf growth 96h)
O=C1c2ccccc2C(=O)N1CCCCSc1nnc2ccccn12	Pf growth 48h 13.1µM, Pf growth 96h inconclusive
Cc1ccc(-c2nnc(N(C)C(=O)C3CCCO3)s2)cn1 (stereo not given)	Pf growth 96h inconclusive
CC1(C)CC(=O)C2=C(C1)OC(N)=C(C#N)C2c1cccc(OC(=O)c2ccco2)c1 (stereo not given)	Pf growth 96h 2.9µM
CSc1ccc(C(=O)C2CCCN(Cc3cccn3-c3cccnc3)C2)cc1 (stereo not given)	Pf growth 48h 10µM, HCV inh 14µM
CCOC(=O)c1oc2nc3c(cc2c1N)CCCC3	Pf growth 96h 12µM
O=C(CSc1nnc(CNC(=O)c2c(F)cccc2Cl)o1)NCc1ccccc1	none
CCOC(=O)C1CCCN(C(=O)c2ccc3c(c2)NC(=O)C(N2CCOCC2)S3)C1 (stereo not given)	Pf growth 48h 8.28µM, Pf growth 96h inconclusive, HCV inh inconclusive
CSCCCc1cn([C@@H](CO)C(=O)NCCCCCCCCCCC(=O)N2CCNCC2)nn1	Pf growth 48h 15µM
Cc1c(C(=O)NCC2COc3ccccc3O2)oc2ccc(S(=O)(=O)N(C)C3CCCCC3)cc12 (stereo not given)	Pf growth 48h 9.3µM (no result: Pf growth 96h)
Cc1cc(NC(=O)CCC(=O)N(c2ccc(F)cc2)C(C(=O)NC2CCCC2)c2ccc(C)o2)no1 (stereo not given)	Pf growth 48h 9.3µM
O=C(CCl)Nc1c2c(nn1-c1ccccc1)CSC2	Pf growth 48h 4.1µM, Pf growth 96h 2.9µM, HCV inh inconclusive
CCC(CC)NC(=O)C1CC(=O)N(CCc2ccc(F)cc2)C1 (stereo not given)	none
O=S(=O)(c1ccc2ncn(O)c2c1)N1CCOCC1	none
CCNC(=S)N1N=C2c3ccccc3CCC2C1c1ccc(F)cc1 (stereo not given)	Pf growth 48h 7.38µM, Pf growth 96h 2.62µM, HCV inh inconclusive
O=C(NC(=S)Nc1cc(C(F)(F)F)ccc1Cl)c1ccccc1	Pf growth 96h inconclusive
CCOC(=O)/C=C1\SCC(=O)N1CC(=O)Nc1cccc(F)c1	HCV inh inconclusive
COc1ccc(N2CCN(c3ncnc4scc(-c5ccc(C)cc5)c34)CC2)cc1	Pf growth 48h inconclusive, Pf growth 96h inconclusive, HCV inh inconclusive
Cc1noc(C)c1CSCC(=O)Nc1ccccc1N1CCCC1	none (no result: Pf growth 48h, Pf growth 96h)
O=C(Nc1ccc(Br)cc1)c1ccc(F)c(S(=O)(=O)NCc2cccs2)c1	Pf growth 48h inconclusive, Pf growth 96h inconclusive, HCV inh 5µM
C/C(=N\Nc1ccc(S(=O)(=O)N2CCCCC2)cn1)c1cccc(Br)c1	Pf growth 48h 10µM, Pf growth 96h inconclusive, HCV inh inconclusive
CC(C)C[C@H](NC(=O)c1nc[nH]c1C(=O)N[C@@H](CC(C)C)C(=O)OC(C)(C)C)C(=O)OC(C)(C)C	Pf growth 48h 6.57µM, Pf growth 96h 8.28µM, HCV inh inconclusive
CCCCNC(=O)c1ccc2c(=O)n(CCCOCC)c(=S)[nH]c2c1	none
CCN(CC)CCNC(=O)CCCCn1c(=S)[nH]c2c([nH]c3ccc(OC)cc32)c1=O	Pf growth 48h 9.28µM, Pf growth 96h inconclusive
NS(=O)(=O)c1ccc(CCNCc2cc(Cl)ccc2OCc2ccccc2)cc1	Pf growth 48h inconclusive, Pf growth 96h inconclusive, HCV inh 22.4µM
NC(=O)[C@@H]1CCCN1Cc1c(C(=O)N2CCc3ccccc3C2)nc2ccc(Cl)cn12	Pf growth 96h inconclusive
COc1ccc(OCC(=O)N(C)CC2COc3ccccc3O2)cc1 (stereo not given)	none (no result: Pf growth 48h, Pf growth 96h)
COC(=O)[C@@]12C[C@@H](CC(=O)NCc3ccc(OC)c(OC)c3)C(=O)N(Cc3ccc4c(c3)OCO4)C1=CCC(C)(C)C2	none (no result: Pf growth 48h, Pf growth 96h, HCV inh)
CCOC(=O)c1c2c(n(C)c1C)C(=O)C(=O)c1ccc(Br)cc1-2	HCV inh inconclusive (no result: Pf growth 48h, Pf growth 96h)
Cc1ccc(S(=O)(=O)N2CCN(C(=O)C3CCN(c4ncnc5sc(C)c(C)c45)CC3)CC2)c(C)c1	HCV inh 4.5µM (no result: Pf growth 48h, Pf growth 96h)
COc1cccc(CCc2ccccc2OCC(CN(C)C)OC(=O)CCC(=O)O)c1 (stereo not given)	Pf growth 48h 4.8µM, Pf growth 96h 3.4µM (no result: HCV inh, AMA1-RON2 inh)
O=C1CC2(CCCC2)CC(=O)N1c1ccccc1	Pf growth 48h inconclusive, Pf growth 96h 12µM
COC(=O)[C@]12CCCCC=C1N(Cc1ccc(Cl)cc1Cl)C(=O)[C@H](CC(=O)N1CCN(C(=O)C3CC3)CC1)C2	none (no result: Pf growth 48h, Pf growth 96h, HCV inh)
COc1ccc(Cl)cc1N(CC(=O)N1CCCC1)S(=O)(=O)c1ccc(C)cc1	Pf growth 96h inconclusive
CCCCCNC(=O)c1ccc2c(=O)n(CCCN3CCCC3=O)c(=S)[nH]c2c1	Pf growth 48h 5.86µM, Pf growth 96h 10.4µM, HCV inh inconclusive
Cc1ccc2c(C(=O)N3CCN(c4ccccc4)CC3)cc(-c3cccnc3)nc2c1C	Pf growth 48h 2.3µM, HCV inh inconclusive
Cc1c(O)ccc2c(CC(=O)N[C@@H](Cc3ccccc3)C(=O)O)cc(=O)oc12	none
CC(=O)c1ccc(OCCCC(=O)OCC(=O)N2CCN(c3ccccc3)CC2)cc1	Pf growth 96h 9.3µM (no result: Pf growth 48h)
COC(=O)C1=C(C)NC(=S)NC1c1ccc(-c2cc(Cl)ccc2Cl)o1 (stereo not given)	Pf growth 48h 12µM, Pf growth 96h inconclusive, HCV inh inconclusive
Cc1nn(C)c(C)c1S(=O)(=O)N1CCCC(C(=O)N2CCN(c3ccc(Cl)cc3)CC2)C1 (stereo not given)	Pf growth 48h 4.7µM, Pf growth 96h inconclusive, HCV inh inconclusive
COc1ccc(CN(C)C(C)C(=O)Nc2ccc(S(=O)(=O)N3CCCC3)cc2)c(OC)c1OC (stereo not given)	Pf growth 48h 7.4µM, Pf growth 96h 4.1µM (no result: HCV inh, AMA1-RON2 inh)
COc1ccccc1NS(=O)(=O)c1cc(NC(=O)c2ccncc2)ccc1N1CCCC1	Pf growth 48h inconclusive, Pf growth 96h inconclusive, HCV inh inconclusive
